Results filed as inconclusive are left out. The source made the active and inactive calls. Rule for the calls, unless noted: active = hit-call score of the fitted dose curve at least 0.9, where 1 is the maximum; inactive = score below 0.9.
Legend:
[1] = CCTE_Padilla_ZF_Score.Tail: CCTE's 144 Hour Post-fertilization zebrafish Assay Score for Tail Malformation, Padilla Lab (AID 2284414)
Outline: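 Wild-type zebrafish embryos, one per well in 200 uL 10% Hanks', dosed at 6-8 hpf, sealed, and kept at 26 C on a 14:10 h light cycle. Chemical was rinsed out at 5 dpf. Blinded brightfield scoring of tail defects followed at 6 dpf.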

[2] = CCTE_Padilla_ZF_Score.Blood_pooling: CCTE's 144 Hour Post-fertilization zebrafish Assay Score for Blood Pooling, Padilla Lab (AID 2284415)
Outline: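 Wild-type outbred zebrafish embryos, one per well in 10% Hanks', exposed from 6–8 hpf in sealed plates at 26C on 14:10 h light:dark, rinsed at 5 dpf. Blinded stereomicroscope scoring of blood pooling at 6 dpf; gain-of-signal versus DMSO.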

[3] = CCTE_Padilla_ZF_Score.Any: CCTE's 144 Hour Post-fertilization zebrafish Assay Score for Any Mortality or Malformation, Padilla Lab (AID 2284416)
Outline: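 Wild-type zebrafish embryos with chorions, one per well in 10% Hanks' from 6–8 hpf, dosed in sealed plates at 26 C, 14:10 h light:dark; rinsed at 5 dpf; blinded scoring at 6 dpf for death or malformation, versus DMSO.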

[4] = system: SRY-box transcription factor 2 (SOX2) Protein Expression, Deisenroth Lab, SOX2 (gene 6657); experiment: CCTE_Deisenroth_DEVTOX-GLR_Endo_SOX2: CCTE's DevTox GLR-Endo Assay Evaluation of SRY-box transcription factor 2 (SOX2) Protein Expression, Deisenroth Lab (AID 2284412; active = hit-call score of the fitted dose curve at least 0.9, where 1 is the maximum)
Outline: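 RUES2-GLR human pluripotent cells were seeded 24 h, then differentiated 48 h with two chemical exposures 24 h apart. Cells were fixed, nuclei stained and imaged by high-content microscopy. Endpoint is %SOX2+ cells over cell count, minus 0.2% DMSO control; 10-point series 1 nM–200 uM.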

[5] = system: SRY-box transcription factor 17 (SOX17) Protein Expression, Deisenroth Lab, SOX17 (gene 64321); experiment: CCTE_Deisenroth_DEVTOX-GLR_Endo_SOX17: CCTE's DevTox GLR-Endo Assay Evaluation of SRY-box transcription factor 17 (SOX17) Protein Expression, Deisenroth Lab (AID 2284413)
Description: CCTE_Deisenroth_DEVTOX-GLR_Endo assay is a cell-based, multiplex-readout assay that uses RUES2-GLR, a human pluripotent cell line, with measurements taken at 48 hours after chemical dosing in a 384-well microplateCCTE_Deisenroth_DEVTOX-GLR_Endo_SOX17 is 1 of 4 assay components calculated from the CCTE_Deisenroth_DEVTOX-GLR_Endo assay and it measures the percentage of cells in an endoderm state. Using a type of inducible fluorescent protein reporter, gain-of-signal activity can be used to understand changes in gene expression with fluorescent microscopy. The percentage of SOX17+ cells are determined by calculating the number of SOX17+ cells divided by the cell count. To generalize the intended target to other relatable targets, this assay component is annotated to the transcription factor intended target family, where the subfamily is SRY-related HMG-box.Data from the assay component CCTE_Deisenroth_DEVTOX-GLR_Endo_SOX17 was analyzed as 1 assay endpoint. The endpoint is the percent change in SOX17+ cell population relative to the 0.2% DMSO control in the CCTE_Deisenroth_DEVTOX-GLR_Endo assay. This assay endpoint can be referred to as a primary readout since this assay has produced multiple assay endpoints where this one serves as a measure of endoderm differentiation.
All assay protocols are aligned to the DevTox GLR-Endo assay workflow. […]

[6] = system: Brachyury (BRA) Protein Expression, TBXT (gene 6862); experiment: CCTE_Deisenroth_DEVTOX-GLR_Endo_BRA: CCTE's DevTox GLR-Endo Assay Evaluation of Brachyury (BRA) Protein Expression, Deisenroth Lab (AID 2284417)
Outline: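 Endpoint is the fraction of BRA reporter-positive cells over total nuclei, corrected by subtracting the 0.2% DMSO value. Chemicals (1 nM - 200 uM, 10 points) were dosed twice during 48 h differentiation of RUES2-GLR cells, read by imaging.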

[7] = CCTE_Deisenroth_DEVTOX-GLR_Endo_CellCount: Viability Assessment in CCTE's DevTox GLR-Endo Assay, Deisenroth Lab (AID 2284420)
Outline: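 Viability in differentiating RUES2-GLR cultures is scored by fluorescent nuclear counts after 48 h and two 24-hourly chemical treatments, as percent change from the 0.2% DMSO control.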

[8] = system: SRY-box transcription factor 17 (SOX17) Protein Expression, Deisenroth Lab, SOX17 (gene 64321); experiment: CCTE_Deisenroth_DEVTOX-GLR_Pluri_SOX17: CCTE's DevTox GLR-Pluri Assay Evaluation of SRY-box transcription factor 17 (SOX17) Protein Expression, Deisenroth Lab (AID 2284427; active = hit-call score of the fitted dose curve at least 0.9, where 1 is the maximum)
Outline: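 Seed cells 24 h; differentiate 48 h, dosing at 0 and 24 h (1 nM - 200 uM); fix, stain nuclei, image 5 fields per well; count SOX17+ cells over total cells and subtract 0.2% DMSO control.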

[9] = system: SRY-box transcription factor 2 (SOX2) Protein Expression, Deisenroth Lab, SOX2 (gene 6657); experiment: CCTE_Deisenroth_DEVTOX-GLR_Pluri_SOX2: CCTE's DevTox GLR-Pluri Assay Evaluation of SRY-box transcription factor 2 (SOX2) Protein Expression, Deisenroth Lab (AID 2284428)
Outline: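 SOX2 expression frequency is scored in a human pluripotent reporter line, RUES2-GLR, exposed to chemicals twice over 48 h. Imaging-based SOX2+ cell percentage is normalized as change versus 0.2% DMSO.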

[10] = system: Brachyury (BRA) Protein Expression, Deisenroth Lab, TBXT (gene 6862); experiment: CCTE_Deisenroth_DEVTOX-GLR_Pluri_BRA: CCTE's DevTox GLR-Pluri Assay Evaluation of Brachyury (BRA) Protein Expression, Deisenroth Lab (AID 2284429; active = hit-call score of the fitted dose curve at least 0.9, where 1 is the maximum)
Outline: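 An inducible fluorescent BRA reporter in RUES2-GLR cells tracks mesoderm differentiation. Compounds (10 concentrations, 1 nM - 200 uM) are dosed twice within a 48-h differentiation. The endpoint subtracts the 0.2% DMSO control from percent BRA+ cells.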

Measured: AC50

C=CCOC(F)(C(F)(F)F)C(F)(F)F
inactive: [1] | [2] | [3]

CC(F)(F)CC(F)(F)F
inactive: [1] | [2] | [3]

NC(=O)c1ccc(N)nc1
inactive: [8]
active: [4] 71.1 µM | [5] 21 µM | [6] 68.7 µM | [7] 30.6 µM | [9] 38.1 µM | [10] 100 µM

COC(F)(C(F)(F)C(F)(F)F)C(F)(C(F)(F)F)C(F)(F)F (centres undefined)
inactive: [1] | [2] | [3]

O=S(=O)(F)C(F)(F)C(F)(F)C(F)(F)C(F)(F)F
inactive: [1] | [2] | [3]

Reference: PubChem BioAssay (EPA / NIEHS)
